Source: PubChem BioAssay (NCI)
This is part of a sample that, as a whole, favours compounds with a hit. Of some 79,000 tested, about 15% had one in any assay. Values without a mark were called inactive. Activity calls are given as the source filed them. Cut-off read from the data, not from the text of the source: active = growth inhibition above about 70%; inactive = the rest.

What was measured:
[1] = NCI Yeast Anticancer Drug Screen. Data for the rad50 strain (AID 155);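 note: 0% = growth of vehicle-only cultures of the same strain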; details: S. cerevisiae rad50 strain growth inhibition; at 50.0 µM; stronger effect = higher value
In short: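 DNA repair mutant yeast, compound exposure, growth read-out; inhibition is taken relative to vehicle.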

[2] = NCI Yeast Anticancer Drug Screen. Data for the mec2-1 strain (AID 157); details: S. cerevisiae mec2-1 strain, at 50.0 µM, stronger effect = higher value
In short: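 Cells of the genetically defined mec2-1 yeast strain are incubated with test compound. Inhibition of growth is calculated against vehicle-treated controls.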

[3] = NCI Yeast Anticancer Drug Screen. Data for the sgs1 mgt1 strain (AID 161);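 note: 0% = growth of cultures given vehicle only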; details: S. cerevisiae sgs1 mgt1 strain, at 50.0 µM, stronger effect = higher value
In short: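 Test agents were incubated with a DNA-repair-mutant yeast strain. Growth was then read and compared against vehicle-treated controls.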

[4] = NCI Yeast Anticancer Drug Screen. Data for the cln2 rad14 strain (AID 165);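 note: 0% = growth equal to vehicle treated cultures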; details: S. cerevisiae cln2 rad14 strain, at 50.0 µM, stronger effect = higher value
In short: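 The screen exposed genetically defined yeast (cln2 rad14) to test compounds and scored growth inhibition relative to vehicle-treated controls.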

[5] = NCI Yeast Anticancer Drug Screen. Data for the bub3 strain (AID 167); details: S. cerevisiae bub3 mutant strain, at 50.0 µM, stronger effect = higher value
In short: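 In this screen, a yeast mutant lacking normal mitotic checkpoint function is challenged with compound. Relative growth versus vehicle gives the inhibition value.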

[6] = NCI Yeast Anticancer Drug Screen. Data for the mlh1 rad18 strain (AID 175); details: S. cerevisiae mlh1 rad18 strain growth inhibition; at 50.0 µM; stronger effect = higher value
In short: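 Compound-treated yeast growth, normalised to vehicle controls. Strain bears defined DNA repair mutations.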

| SMILES | growth inhibition [1] | growth inhibition [2] | growth inhibition [3] | growth inhibition [4] | growth inhibition [5] | growth inhibition [6] |
| --- | --- | --- | --- | --- | --- | --- |
| COC(=O)C1=C(\O)C[C@@]2(C)CC[C@@H](C(=O)OC)C2C/C=C\1C(=O)OC (some centres not stated) | -4.75% | -6.25% | 0.05% | 11.1% | -8.6% | 34.8% |
| COc1ccc(CCN2C(=O)C(=O)N(c3ccc(Cl)c(Cl)c3)C2=O)cc1OC | 3.05% | -0.25% | 11.5% | 14.3% | -4.35% | 13% |
| CCN(CC)CCCCCOC(=O)c1cccc(N)c1 | -5.8% | 0.35% | -16.6% | -45.9% | 27.2% | -10.1% |
| O=[N+]([O-])c1cccc2cnccc12 | -7.25% | 22.4% | 3.9% | -21.1% | 5.5% | 17.6% |
| Cc1cc([N+](=O)[O-])ccc1N=NC(=O)NNc1ccc([N+](=O)[O-])cc1C | -0.45% | 5.1% | 8.35% | -33.1% | 4.15% | 23.2% |
| O=C(O)C1C2C=CC(O2)C1C(=O)Nn1cccc1 (configuration not stated) | 6.5% | -7.5% | -17.6% | -12.8% | -16.6% | -6.75% |
| CCN(CC)CN(CC)CC | 13.7% | -9.2% | 7.6% | 21.4% | 10.9% | 9.25% |
| CC12CCC(=O)C3C1CCCC32 | -0.45% | -6.2% | -13.9% | 1.2% | -2.15% | -21.6% |
| c1ccc(OCCSCCCCCCCCCCSCCOc2ccccc2)cc1 | -5.85% | -11.8% | -25.6% | -12.6% | -28.6% | -24.5% |
| O=C(O)c1ccc(OC2CCCCC2)cc1 | 6.85% | 12.1% | 42.1% | 18.6% | 11.4% | 30.9% |
| CO[Si](C)(C)OC | -6.65% | -32% | -7.15% | 0.3% | -6.15% | -13.9% |
| C[C@]12CC[C@@H]3c4ccc(OS(=O)(=O)O)cc4CC[C@H]3[C@@H]1CCC2=O | 22.2% | -0.4% | 12.2% | 18.4% | 23.6% | 3.15% |
| O=C(CI)Nc1ccc2oc(=O)c(C(=O)O)cc2c1 | -7% | -6.05% | 4.85% | -64.4% | -2.9% | -12.8% |
| CCC(O)(c1ccccc1)c1ccccc1 | 1.7% | 3.5% | -5.65% | 4.15% | -19.8% | -4.8% |
| CC(O)CNc1ncnc2c1cnn2C (configuration not stated) | -4.1% | -24.9% | -10.2% | 8.8% | -4.3% | 12.8% |
| CCCCCCCCCCCCOc1ccc(Sc2ccc([N+](=O)[O-])cc2)cc1 | 30.2% | 2.55% | 35.1% | -34.3% | 5.1% | 25.8% |
| COc1cc2c(cc1OC)C(c1ccccc1)OCC2 (configuration not stated) | -8.25% | 9.65% | 6.8% | -46.1% | -2.6% | -2.05% |
| CC(=O)OC1OC(COC(c2ccccc2)(c2ccccc2)c2ccccc2)C(OCc2ccccc2)C(OCc2ccccc2)C1OC(C)=O (configuration not stated) | -14.3% | -18.1% | -21.1% | 13.3% | 0.45% | 1.65% |
| CN(C)C(=O)c1ccccc1 | 29.6% | 6.25% | -0.35% | 13.9% | -9.25% | 1.55% |
| CCN1c2ccccc2CC(CCN(C(C)C)C(C)C)(C(N)=O)c2ccccc21 (configuration not stated) | 40.9% | 4.9% | 24.8% | 21.3% | -3.1% | -0.9% |
| NC(C(=O)O)c1ccc(F)cc1 (configuration not stated) | -9.1% | -1.4% | 28.7% | -10% | 2.4% | 37.5% |

| SMILES | growth inhibition [1] | growth inhibition [2] | growth inhibition [3] | growth inhibition [4] | growth inhibition [5] | growth inhibition [6] |
| --- | --- | --- | --- | --- | --- | --- |
| OCc1ccccc1CO | -19.6% | -15% | -9.25% | 13.3% | -3.75% | 3.15% |
| CCC(=O)OC1C(OC2C(C)C(OC3CC(C)(OC)C(O)C(C)O3)C(C)C(=O)OC(CC)C(C)(O)C(O)C(C)C(=O)C(C)CC2(C)O)OC(C)CC1N(C)C (configuration not stated) | -18.1% | -28.1% | -31.2% | 5.7% | -3% | -76.8% |
| COc1cc2c(cc1OC)C(c1ccccc1CCCCl)=NCC2 | 6.4% | -4% | -25.1% | 10.8% | -27.5% | -44.7% |
| O=C(Nc1ccc(Br)cc1)c1ccccc1 | 14.4% | 20.9% | 0.35% | -31.5% | 0.8% | 22.1% |
| O=C1CCc2ccccc2-c2ccccc21 | 17.9% | 5% | -12.1% | -32% | -5.3% | 5.4% |
| O=C(N=Nc1c(O)[nH]c2ccc(Br)cc12)c1ccco1 | 24.2% | 28.8% | 43.2% | 14.7% | 43.2% | 43% |
| Clc1ccc(C(CI)c2ccccc2Cl)cc1 (configuration not stated) | 10.8% | 11.3% | 12.3% | 13.8% | 27.9% | 6.05% |
| Cc1cc(Cl)ccc1NC(N)=O | -5.95% | -20.3% | 5.15% | 22.4% | -3.7% | -1.85% |
| Cc1cc(Cl)ccc1OCC(=O)OCCBr | 3.55% | 17.9% | 5.35% | -23.2% | -22.9% | -8.15% |
| O=C1CCC2(c3ccccc3)Nc3ncccc3N12 (configuration not stated) | 33% | 2.8% | 6.6% | 3.85% | 23% | 27.8% |
| CCCN1C(=O)CC(NC(C)=O)C1=O (configuration not stated) | -2.85% | 6.45% | 8.1% | -17.9% | -5.85% | 9.65% |
| C=C/C=C1\CCOC1=O | 1.15% | -5.9% | 2.85% | -3.05% | 3.1% | -10.6% |
| O=C(NNC(=O)C(F)(F)F)C(F)(F)F | 0.55% | -3.4% | -5.1% | -10% | -12.8% | -2% |
| O=C(Oc1ccco1)c1ccc([N+](=O)[O-])cc1 | 2.55% | 0.6% | -4.7% | -17.2% | 0.1% | -9.8% |
| Cc1cccc2nc(-c3ccccc3)ccc12 | -3.5% | -11.6% | 1.55% | 5.6% | 4.95% | 4% |
| COc1cc(C=O)ccc1OC(=O)Nc1cccc(C(C)=O)c1 | 4.7% | 23.6% | 15.9% | 7.65% | 18.9% | -18.6% |
| C=CCOC(=O)Nc1ccc(S(=O)(=O)CC)cc1 | -0.95% | 5.95% | -4.55% | -21.6% | 22.8% | -1.65% |
| COc1ccc2ccc3c4c(c(=O)[nH]c3c2n1)CCC4 | 44% | 28.8% | 33.7% | 2.55% | 9.95% | 30.9% |
| O=C(O)/C=C/Sc1ccc(Cl)cc1 | 76% (active) | 32.5% | 79.3% (active) | 59.9% | 78% (active) | 78.4% (active) |
| OC1Cn2cc(Br)c[n+]2C1 (configuration not stated) | 8.3% | -5.5% | -21.5% | 1.2% | -2% | -13.6% |
| O=C(Nc1ccc(Cl)c(Cl)c1)OC1C=CS(=O)(=O)C1 (configuration not stated) | -7.9% | -5.95% | -12.3% | 7.7% | 3.5% | -0.15% |
